# Laboratory results reported in PubChem BioAssay AID540333 (Southern Research Specialized Biocontainment Screening …, 2011).
# Out of some 10,000 compounds screened, about 320 (3.2%) were called active. Rule as the data show it: active = CPE inhibition mostly above about 9.1% (no sharp cut-off); inactive = mostly below about 7.2%. This excerpt belongs to a sample that is enriched for actives.
# Test: Dengue virus cytopathic effect inhibitors, cell-based, CPE readout, HTS (AID 540333)
# Settings: Dengue virus CPE inhibition in host cells, at 20 µM; stronger effect = higher value
row,Compound,CPE inhibition
1,COC(=O)c1ccccc1NC(=S)N(Cc1ccc2c(c1)OCO2)Cc1cc2cc(C)ccc2[nH]c1=O,21.6% (active)
2,Cc1ccc(-n2nnnc2SC(C(=O)c2c[nH]c3ccccc23)c2ccccc2)cc1 (centres undefined),inactive
3,Cn1c(SCC(=O)N2c3ccccc3CCc3ccccc32)nnc1-c1cc2ccccc2cc1O,11.1% (active)
4,CCCCCC(=O)Nc1nc(C)c(-c2csc(Nc3cc(Cl)ccc3C)n2)s1,inactive
5,O=C(Nc1ccc(Cl)c(C(F)(F)F)c1)[C@@H]1CC=C[C@@H]2CCN(Cc3ccc(Cl)c(Cl)c3)C(=O)[C@@H]21,9.69% (inactive)
6,CCCCCCCNC(=O)C1(CC2CC(c3cccc(Br)c3)=NO2)CCNCC1 (centres undefined),inactive
7,Cc1c(NC2=C(Cl)C(=O)N(c3ccccc3Cl)C2=O)c(=O)n(-c2ccccc2)n1C,inactive
8,O=S1(=O)CCC(NC(=S)N2CCCCC2)C1 (centres undefined),inactive
9,CC(C)(C)NC(=O)COC(=O)c1ccccc1Nc1ccc(SC(F)F)cc1,16.6% (active)
10,COc1ccc(C(=O)NCC(=O)NCC(c2ccco2)N(C)C)cc1OC (centres undefined),inactive
11,COc1ccc(C)cc1NC(=O)c1cc2c(s1)CCC2,inactive
12,CC1CC(C)CN(C(=O)C(NS(=O)(=O)c2ccc(Br)s2)c2ccccc2)C1 (centres undefined),24.6% (active)
13,O=C(CSc1nnc(CNC(=O)C23CC4CC(CC(C4)C2)C3)n1-c1ccccc1)Nc1ccccc1,1.45% (inactive)
14,CCCCCCCCNC(=O)/C(C#N)=C/c1ccc(SC)cc1,0.185% (inactive)
15,COc1cc(NC(=O)COC(=O)CC(C)(C)C)c(C)cc1[N+](=O)[O-],0.185% (inactive)
16,COc1cc(CN(C2CCCCC2)S(=O)(=O)c2ccc(S(=O)(=O)N(C)C3CCCCC3)cc2)cc(OC)c1OC,inactive
17,CC(C)CC(COCc1ccc(Cl)cc1)N1CCN(C(=O)c2ccc(C(F)(F)F)cc2)CCC1=O (centres undefined),12.7% (active)
18,COC(=O)CNC(c1ccccc1)c1cc(C)ccc1NC(=O)c1cccc(Cl)c1 (centres undefined),3.54% (inactive)
19,Cc1cccc(N2CCN(C(=S)NCc3ccco3)CC2)c1C,0.45% (inactive)
20,Clc1ccc2nc(-c3ccncc3)cc(-c3ccccc3)c2c1,2.25% (inactive)
21,O=C(COC(=O)C1(c2ccccc2F)CCCC1)Nc1ncc(C(F)(F)F)cc1Cl,0.45% (inactive)
22,O=C(Nc1cccc(-c2cn3ccccc3n2)c1)c1cccs1,0.18% (inactive)
23,CC(C)C(=O)NC(=S)Nc1ccc(S(=O)(=O)N2CCCC2)cc1,inactive
24,CC(=O)c1ccc(N2Cc3ccccc3/C2=N\C(=O)Nc2ccccc2)cc1,1.88% (inactive)

row,Compound,CPE inhibition
1,Cc1ccc(OCC(=O)Nc2ccccc2Sc2ccc(Cl)cc2)c([N+](=O)[O-])n1,13.9% (active)
2,CCc1nc2c(c(=O)c3ccccc3n2C)c(=O)n1C1CCCCCC1,13.5% (active)
3,O=C(NC1CCCC1)C(NS(=O)(=O)c1ccc(Br)s1)c1ccccc1 (centres undefined),0.805% (inactive)
4,Cc1ccc(C(=O)Nc2nnc(SCC(=O)N3CCCc4ccccc43)s2)cc1,0.06% (inactive)
5,O=C(CCc1ccccc1)NCCSCc1c(F)cccc1Cl,inactive
6,C#CCN(C(=O)Nc1ccccc1)c1ccccc1,inactive
7,CCOC(=O)C1=C(C)NC(=O)C1CC(=O)O (centres undefined),inactive
8,CCOC(=O)C1=C(C)NC(=S)NC1/C=C/c1ccccc1 (centres undefined),inactive
9,CCOc1ccc(S(=O)(=O)c2c(C(=O)c3ccc(C)cc3)cnc3cc4c(cc23)OCCO4)cc1,3.02% (inactive)
10,CC/C(=N\N=C1\SC(C)C(=O)N1Cc1ccco1)c1ccccc1 (centres undefined),22.7% (active)
11,Cc1ccccc1C(=O)NCCCCc1ccccc1,0.125% (inactive)
12,O=C(CNC1=NCCC1)c1ccc(Cl)cc1,0.59% (inactive)
13,COc1cc(C(=O)NCC(c2ccco2)N(C)C)cc(OC)c1OC (centres undefined),0.055% (inactive)
14,O=C1c2ccccc2C(=O)N1CN(C(=O)COc1ccc(Cl)cc1Cl)c1cccc(F)c1,3.16% (inactive)
15,Cc1ccnc(NC(=S)NC(=O)c2ccco2)c1,0.58% (inactive)
16,Cc1ccc(NC(=O)c2cccs2)cc1S(=O)(=O)Nc1cccc(Cl)c1,7.68% (inactive)
17,CCOCC(O)CNc1ccccc1 (centres undefined),inactive
18,COc1ccc(C2OCC3(CO2)SC(=O)NC3=O)cc1 (centres undefined),0.47% (inactive)
19,Cc1c(Cl)cccc1NC(=O)COC(=O)c1c2c(nc3ccccc13)CCN(Cc1ccccc1)C2,0.23% (inactive)
20,COc1ccc(CN2C(=O)C(Cc3ccccc3)Nc3ncnc(N4CCCCC4)c32)cc1 (centres undefined),2.1% (inactive)
21,Cc1ccc(C=Nc2ccccc2C(=O)Nc2ccccc2)cc1,0.36% (inactive)
22,CCOC(=O)/C=C/C(=O)OCC(=O)NC(c1ccccc1)c1ccccc1,0.285% (inactive)
23,CCCCNC(=O)c1onc(CSc2ccc(F)c(F)c2)c1C(=O)NCCCC,11.5% (active)
24,C/C(=N\Nc1ccccn1)c1ccc(S(=O)(=O)NCc2ccco2)cc1,inactive

row,Compound,CPE inhibition
1,CC(C)(C)NC(=O)C(c1c[nH]c2ccccc12)N(C(=O)Cn1nnc(-c2ccc(Cl)cc2)n1)c1ccccc1F (centres undefined),17.2% (active)
2,CCN(CC)S(=O)(=O)c1cc(NC(=O)COc2ccc(C#N)cc2OC)ccc1C,inactive
3,Cc1ccc(/C=N/NS(=O)(=O)c2ccc([N+](=O)[O-])cc2)o1,inactive
4,CC1=C(C#N)C(c2ccccc2)C2=C(N1)c1ccccc1C2=O (centres undefined),1.29% (inactive)
5,O=C(NCCCN1CCOCC1)c1onc(CSc2ccc(F)c(F)c2)c1C(=O)NCCCN1CCOCC1,inactive
6,N#Cc1cc(NCC2CCCO2)c([N+](=O)[O-])cc1C#N (centres undefined),0.075% (inactive)
7,CCC1Nc2ncnc(N3CCOCC3)c2N(Cc2ccc(Cl)cc2)C1=O (centres undefined),0.26% (inactive)
8,COc1cc(C=Nc2cccc([N+](=O)[O-])c2C)ccc1OC(C)=O,4.63% (inactive)
9,O=C(CCCC(=O)N1CCN(c2ccc([N+](=O)[O-])cc2)CC1)c1ccccc1,0.355% (inactive)
10,CC(C)Oc1ccc(C(CC(=O)N(C)CCC#N)c2ccc(F)cc2)cc1 (centres undefined),0.65% (inactive)
11,C=CCOC(=O)C1=C[C@@H](c2coc3ccccc3c2=O)C[C@@H](OCCCCO)O1,inactive
12,COc1cccc(-c2ncc3ccccc3c2COC(=O)c2ccc(C(F)(F)F)cc2)c1,0.77% (inactive)
13,CCN1CCN(C(=S)NC(C)c2ccccc2)CC1 (centres undefined),inactive
14,O=C1C2C3C=CC(c4ccccc4)(C2C(=O)N1c1cccc(Cl)c1)C1C(=O)N(c2cccc(Cl)c2)C(=O)C31 (centres undefined),25.2% (active)
15,Cc1cc(C)cc(-n2c(SCC(=O)Nc3cccc(S(=O)(=O)NC4=NCCCCC4)c3)nc3ccccc3c2=O)c1,0.54% (inactive)
16,Cc1ccnc(NC(=S)NC(=O)c2cncc(Br)c2)c1,0.165% (inactive)
17,Cc1ccc(-c2cc3nc(-c4ccc(Br)cc4)cc(N)n3n2)cc1,8.6% (inactive)
18,COc1ccc(C(C(=O)Nc2ccc3c(c2)OCO3)N(C)C(=O)Cc2c[nH]c3ccccc23)cc1 (centres undefined),25.8% (active)
19,CCOC(=O)[C@H]1[C@H]2COc3ccc(Cl)cc3[C@@H]2N2C(=O)c3cc(C)ccc3NC(=O)[C@@]12C,12.9% (active)
20,Cc1ccc(C(=O)NN2C(=O)C3C4c5ccccc5C(c5ccccc54)C3C2=O)cc1 (centres undefined),1.93% (inactive)
21,CCCCN1CC(=O)N2[C@H](c3ccc(OC)cc3)[C@@H]3C(=O)N(CC)C(=O)[C@@H]3[C@]2(C)C1=O,inactive
22,S=C(N/N=C/c1ccc(Cl)cc1)N1CCOCC1,inactive
23,O=C(NCC1CCCO1)C(c1cccs1)N(Cc1ccccc1Cl)C(=O)c1ccc(-c2ccccc2)[nH]1 (centres undefined),16.9% (active)
24,CCOC(=O)C1=C(Nc2ccccc2)CC(C)(O)C(C(=O)OCC)C1c1ccc(Cl)cc1 (centres undefined),26.4% (active)

row,Compound,CPE inhibition
1,Cc1ccc(NC(=O)c2ccc(OC(F)F)cc2)cc1S(=O)(=O)N(C)C,inactive
2,O=[n+]1cc(-c2ccccc2)n([O-])c2c1CCCCC2,0.81% (inactive)
3,O=C(N/N=C/c1cccc(O)c1)c1ccc(COc2ccccc2Br)cc1,3.17% (inactive)
4,COc1ccc(C(=O)/C(C#N)=N/Nc2ccccc2[N+](=O)[O-])cc1,1.92% (inactive)
5,CC(Sc1ncnc2ccccc12)C(=O)Nc1ccc2c(c1)OCCO2 (centres undefined),12.4% (active)
6,CC(C)CC1Nc2ncnc(N3CCN(c4ccccn4)CC3)c2N(Cc2ccc(Cl)cc2)C1=O (centres undefined),9.66% (active)
7,Cn1cnc(C(=O)N2CCN(C(=O)OC(C)(C)C)CC2)c1C(=O)N1CCN(C(=O)OC(C)(C)C)CC1,1.25% (inactive)
8,COC(=O)C(Oc1ccc2c(-c3ccc(OC)cc3)cc(=O)oc2c1)c1ccccc1 (centres undefined),0.765% (inactive)
9,S=C(NCCc1ccccc1)N/N=C/c1ccccc1Cl,18.4% (active)
10,COc1cc(/C=C2\C(=O)N(c3ccccc3)N=C2C)ccc1Oc1ccc([N+](=O)[O-])cc1[N+](=O)[O-],12.3% (active)
11,CC(C)C(=O)NCCc1c[nH]c2ccccc12,0.48% (inactive)
12,COC(C(=O)Nc1ccc(Cl)cc1C)c1ccccc1 (centres undefined),1.5% (inactive)
13,CCOC(=O)c1c(NC(=O)CSC(=S)N2CCOCC2)sc(C)c1C,0.065% (inactive)
14,COCCn1c(=NC(=O)c2nc3ccccc3s2)sc2cc(S(C)(=O)=O)ccc21,6.63% (inactive)
15,CC(CCc1ccccc1)N1CCN(Cc2ccccc2)CC1 (centres undefined),inactive
16,O=C(/C=C/c1ccc(Cl)cc1Cl)N(Cc1ccccc1)C1CCS(=O)(=O)C1 (centres undefined),38.5% (active)
17,COc1cccc(NC(=O)CN(C)C(=O)COc2ccc3ccccc3c2)c1,0.135% (inactive)
18,COc1ccc(-c2nn(-c3ccccc3)cc2/C=C(\C#N)S(=O)(=O)c2ccccc2)cc1OC,0.055% (inactive)
19,COc1ccc(OCCCC(=O)Nc2cccc([N+](=O)[O-])c2C)cc1,inactive
20,COc1cc(NC(=O)COC(=O)/C=C/c2ccc(Cl)cc2Cl)cc(OC)c1,8.61% (inactive)
21,c1ccc(-c2csc3ncnc(NCC4COc5ccccc5O4)c23)cc1 (centres undefined),6.15% (inactive)
22,C[C@H](NS(=O)(=O)c1ccc(Cl)cc1)C(=O)OCC(=O)NC(=O)Nc1ccc2c(c1)OCCO2,0.475% (inactive)
